High-throughput results as filed in PubChem BioAssay.
TDP1 cell noCPT – qHTS for Inhibitors of human tyrosyl-DNA phosphodiesterase 1 (TDP1): qHTS in cells in absence of CPT; DT40 Tdp1-/- hTDP1 cells, no CPT, ATP luminescence, 48 h; Potency, µM (doses to about 46.2 µM), for the others: at the highest dose activity change, negative = growth inhibition, actives largely listed as inhibitors; 420,000 tested, 15% active; note: % is set by controls: 0 for no effect and ±100 for the full control effect; nearly all actives have a fitted effect of over 55% in size
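Cells were dispensed at 400 per well, compounds added by pin tool, plates incubated ≥48 hr at 37 °C, then CellTiter-Glo added for 30 min at room temperature before luminescence reading. Line: DT40 Tdp1-/- complemented with hTDP1; camptothecin omitted.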
TDP1 cell CPT – qHTS for Inhibitors of human tyrosyl-DNA phosphodiesterase 1 (TDP1): qHTS in cells in presence of CPT | Potency, µM (titrated, usually from 46.2 µM), inactives show at the top dose activity change, negative = growth inhibition, usual class: inhibitors | 420,000 tested, 12% active | chicken DT40 Tdp1-/-;hTDP1 cells + 20 nM CPT, ATP luminescence, 48 h; note: % is set by controls: 0 for no effect and ±100 for the full control effect; nearly all actives have a fitted effect of over 55% in size
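Cell growth measured by CellTiter-Glo luminescence after a minimum 48 h, 37 C compound exposure with 20 nM CPT in Tdp1-knockout DT40 cells stably expressing hTDP1, seeded 400/well; qHTS titration format.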
ClpP mod – qHTS Assay for Activators of ClpP; ATP-dependent Clp protease proteolytic subunit (Bacillus subtilis (strain 168)), P80244; purified B. subtilis ClpP, FRET peptide cleavage, 20 min; Potency, µM (doses to about 57.5 µM), inactives show at the top dose activity change, negative = active; 340,000 tested, 1.9% active; active = well fitted falling curve with a large enough effect; inconclusive = small, poorly fitted or top-dose-only effect; inactive = no such curve, though single readings can be large or run the other way; note: the source files actives as falling curves though it sought activators and does not explain the sign; nearly all actives have a fitted effect of over 65% in size
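FRET quenching reversal measured ClpP activation: 10 microg/mL B. subtilis ClpP at pH 8 with the FRET-FV decapeptide, read at 430 nm after 320 nm excitation. The 20-min minus 0-min signal was scaled between DMSO/no-enzyme wells and ADEP (5.8 microM final).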
TDP1 block – qHTS Assay for Inhibitors of Tyrosyl-DNA Phosphodiesterase (TDP1) | 350,000 tested, 0.28% active | recombinant TDP1, AlphaScreen DNA substrate cleavage | Potency, µM (doses to about 130 µM), for inactives: top-dose activity change, negative = inhibition, usual class: inhibitors | Tyrosyl-DNA phosphodiesterase 1 (Homo sapiens), Q9NUW8; note: % is set by controls: 0 for no effect and ±100 for the full control effect; nearly all actives have a fitted effect of over 40% in size
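Recombinant E. coli-expressed Tdp1 (1 nM) preincubated with compound 15 min at RT, then 5'-biotin/3'-phosphotyrosine-FITC DNA substrate (15 nM) added for 5 min. AlphaScreen beads (10 ug/ml) added, 10 min RT; tyrosine-FITC cleavage read as signal loss.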
Starred values were filed as active, the others as inactive; ? = inconclusive; / = not tested or not shown; ! = not active in a repeat; [ ] = another dose, or the depositor's remark. This is a sample that favours compounds with a hit; in the whole collection about 17% have one here. Unless noted, calls come from the whole dose curve; as a rule, active = well fitted curve in the direction sought with a large enough effect; inconclusive = small, poorly fitted or top-dose-only effect, or another doubt; inactive = no such curve, though single readings can be large; an effect the other way counts as inactive or inconclusive. Potency is the fitted concentration of half-maximal effect.

SMILES	TDP1 cell noCPT	TDP1 cell CPT	ClpP mod	TDP1 block
CCCCC/C=C/C=C1/C(=O)C=C[C@@H]1C/C=C\CCCC(=O)O	-30%[4.12 µM]	1%[4.12 µM]	/	18µM*!
C[C@H](CO)N1C[C@H](C)[C@@H](CN(C)S(=O)(=O)c2ccc(F)cc2)Oc2c(NC(=O)CCC(F)(F)F)cccc2C1=O	-1%	?	2%	0%
CC(=O)Nc1cccc(CCc2nc3ccccc3[nH]2)c1	18µM*	?	-17%	/
Cn1c(O)c(N=NC(=O)CNC(=O)/C=C/c2ccccc2)c2ccccc21	?	?	1%	4%
COc1ccc(NC(=O)Nc2cc(C)ccc2F)cc1OC	-13%	-2%	/	0%
O=S(=O)(c1ccccc1)c1nc(-c2ccccc2)oc1N1CCN(c2cccc(Cl)c2)CC1	?	?	-22%	2%
O=C(NC1CC1)c1cccc(Nc2ccc(-c3ccc4c(c3)OCCO4)nn2)c1	12µM*	21µM*	0%	8%
COc1ccc(N2C(=O)/C(=C\c3ccco3)N=C2SCC(=O)N(C(C)C)C(C)C)cc1Cl	16µM*	16µM*	-1%	3%
COc1ccc(C)cc1S(=O)(=O)Nc1ccc(-n2c(C)nc3ccccc3c2=O)cc1	?	?	68%	0%
CCS(=O)(=O)Nc1ccc(-c2cc(-c3ccccc3)c3cc(C)ccc3n2)cc1	?	?	18µM*	1%
C[C@@H](C(=O)NCc1ccccc1)[C@@H]1C[C@@]1(C)[C@@H](NC(=O)OCc1ccccc1)c1ccccc1	?	16µM*	0%	-4%
O=C(OCc1ccccc1)C1CCN(S(=O)(=O)c2cccs2)CC1	-3%	-29%	0%	/
O=S(=O)(c1ccc(N2CCOCC2)c(Cl)c1)N1CCOCC1	-26%	?	/	7%
COc1ccc(C(=O)C2CCCN(C(=O)c3ccnn3C)C2)cc1OC (centres undefined)	16%	2%	-4%	2%
Cn1nc(C(=O)NCC2COc3ccccc3O2)c2ccccc2c1=O (centres undefined)	21µM*	23µM*	0%	0%
CN(C)C1CN(Cc2cn(Cc3cccc(C(F)(F)F)c3)nn2)S(=O)(=O)C1 (centres undefined)	-11%	-4%	1%	/
Cc1noc(C)c1-c1ccc2ncnc(N(C)Cc3ccco3)c2c1	12µM*	?	/	5%[56.1 µM]
OCCN1CCN(c2ncnc3sc(-c4ccccc4)cc23)CC1	15µM*	?	/	2%
Brc1ccc(Nc2c3c(nc4nncn24)CCC3)cc1	18µM*	?	2%	7%
Cc1ccc(C)c(N2CCN(C(c3ccccc3)c3nnnn3C(C)(C)C)CC2)c1 (centres undefined)	18µM*	-80%	-3%	/
CCOC(=O)c1cc2c(ccn2C)n1CC(=O)N(Cc1ccccc1)c1ccc(F)cc1	-2%	-27%	-10%	3%
CCOC(=O)N/N=C1/C[C@@H](O)[C@@H](O)[C@@H]2[C@@H]3C(=O)N(C[C@@H]4CCCO4)C(=O)[C@H]3CC[C@@H]12	/	/	/	4%[21 µM]
C=CCNC(=S)NCC1COc2ccccc2O1 (centres undefined)	?	1%	-1%	5%
CN1CCN(CCCN2c3ccccc3Sc3ccc(S(=O)(=O)N(C)C)cc32)CC1	23µM*	16µM*	1%	12%[21 µM]
CCN(CC)S(=O)(=O)c1ccc(N2CCOCC2)c(NC(=O)c2sccc2C)c1	18µM*	?	-21%	2%
SMILES	TDP1 cell noCPT	TDP1 cell CPT	ClpP mod	TDP1 block
Cc1ccc2oc(C(=O)Nc3ccc(S(=O)(=O)Nc4nccc(C)n4)cc3)cc(=O)c2c1	?	?	-2%	2%
O=C(c1ccc(Cl)c(S(=O)(=O)N2CCOCC2)c1)N(Cc1nnc(-c2ccccc2Cl)o1)C1CC1	15µM*	21µM*	22µM*	5%
O=C(COC(=O)/C=C/c1ccccc1Cl)NC1CCCCCC1	-1%	3%	3%	6%
COc1ccc(-c2cnc3c(NC=O)cc(-c4ccoc4)cn23)cc1OC	2.9µM*	5.2µM*	-14%	/
COc1ccc(C(=O)Nc2nnc(SCc3cc(=O)c4cccc(F)c4[nH]3)s2)cc1	?	?	-3%	3%
Brc1ccc(NC2=Nc3ccccc3CC2)cc1	16µM*	?	-2%	2%
CC(C)CN1CCc2nc(Nc3ccc(F)cc3F)ncc2C1	?	-3%	-1%	4%
CCC(C(=O)NC1CCC(C)CC1)n1nc(C)c2sc3ccccc3c2c1=O (centres undefined)	15µM*	15µM*	-22%	-3%
Nc1nc(SCC(=O)Nc2cc(Cl)ccc2Cl)n[nH]1	?	?	-3%	/
COc1ccc(-c2nnc(SCC(=O)Nc3ccc(Cl)cc3)s2)cc1	-19%	-23%	-22%	-1%
O=C(NCc1ccco1)/C(=C/C=C\c1ccccc1)NC(=O)c1ccc(Br)o1	?	16µM*	-4%	-6%
COc1ccc(C(=O)N2CCC3(CCN(Cc4ccccc4)CC3)CC2)cc1	-13%	1%	/	/
CC(C)(C)CC(C)(C)NC(=O)/C=C/C(=O)O	1%	7%	-1%	3%
Clc1ccccc1Nc1nc(NCC2CC2)nc2ccsc12	21µM*	21µM*	5%	/
COc1cc(OC)cc(C(=O)N[C@H](C(=O)OCC(=O)N2CCN(S(=O)(=O)c3ccc(C)cc3)CC2)C(C)C)c1	-4%	-2%	-1%	/
COc1cccc(Cn2c(C3CC3)nc3ccc(NC(=O)c4ccco4)cc3c2=O)c1	/	/	/	5%
COc1cc2ccc(C(=O)O)cc2cc1OC	-7%	16%	-22%	/
O=C1Cc2cc(NS(=O)(=O)c3ccc([N+](=O)[O-])cc3)cc3c2N1CCC3	-18%	?	1%	/
COc1ccc(C(c2c(O)cc(C)n(Cc3ccco3)c2=O)N2CCCCC2)cc1OC (centres undefined)	-1%	-11%	1%	3%
Cc1sc2ncnc(NCC(C)(C)N3CCOCC3)c2c1C	1.5µM*	2.1µM*	-1%	6%
Clc1ccccc1-c1nc(Nc2ccccc2)nc2ccc(Br)cc12	18µM*	?	3%	-10%[12.3 µM]
CC(=O)Nc1ccccc1-c1nc2ccccc2n(C(C)C(=O)Nc2cc(Cl)ccc2C)c1=O (centres undefined)	26µM*	?	-6%	6%
